This note sets out measurements from PubChem BioAssay (Tox21).

Records with an inconclusive call do not appear. Where a call stands in place of a potency, no number is given. A number with no mark means an inactive call. Calls of active or inactive are those of the source. Calls follow the shape of the dose curve; as a rule, active = well fitted cell-killing curve with a large enough effect in the repeat runs; inconclusive = weak or mixed curves, or effect the other way; inactive = no such curve, though single readings can be large or run the other way.

The assay in a line: qHTS assay to identify small molecule antagonists of the vitamin D receptor (VDR) signaling pathway - cell viability counter screen (AID 743225). Also: nearly all actives have a fitted effect of over 50% in size. The settings on record: VDR-bla HEK293T viability, CellTiter-Glo luminescence, 16 h; series mostly up to 61 µM. The text has this: U.S. Tox21 Program National Center for Advancing Translational Sciences [NCATS] NIH Chemical Genomics Center [NCGC] U.S. Environmental Protection Agency [EPA] National Institutes of Environmental Health Sciences [NIEHS] National Toxicology Program [NTP] U.S. Food and Drug Administration [FDA] Tox21 Assay Overview: The vitamin D receptor (VDR), a member of nuclear hormone receptor superfamily, plays a critical role in calcium homeostasis and bone metabolism. It is also involved in cell differentiation and growth, and thrombogenicity. To identify the compounds that inhibit VDR signaling, the VDR-UAS-bla HEK 293T cell line (Invitrogen, Carlsbad, CA, USA) containing a beta-lactamase reporter gene under the control of an upstream activator sequence (UAS) was used to screen the Tox21 10K compound library. The cytotoxicity of the Tox21 compound library against the VDR-bla cell line was tested in parallel by measuring the cell viability using CellTiter-Glo assay (Promega, Madison, WI) in the same wells.
Tox21 Assay Protocol Summary: VDR-bla cells were dispensed at 2,000 cells/5 uL of assay medium per well into black wall/clear-bottom 1536-well plates using a Multidrop Combi (Thermo Fisher Scientific, Waltham, MA) dispenser. After the assay plates were incubated at a 37C and 5% CO2 for 4 h, 23 nL of compounds dissolved in DMSO, positive controls or DMSO only was transferred to the assay plate by a Pintool station (Kalypsys, San Diego, CA), followed by addition of 1 uL of 1-alpha, 25-Dihydroxy Vitamin D3 (3 nM, final concentration in the wells) using a Bioraptr Flying Reagent Dispenser (FRD) workstation (Beckman Coulter, Indianapolis, IN). The plates were incubated at 37C and 5% CO2 for 16 h, and then 1 uL of LiveBLAzerTM B/G FRET substrate was added using a Bioraptr FRD. The plates were incubated at room temperature for 2 h and fluorescence intensity was measured by an Envision plate reader (PerkinElmer, Shelton, CT). For cell viability readout that measures cytotoxicity, 3 ul/well of CellTiter-Glo reagent was added into the assay plates using a Bioraptr FRD. After 30 min incubation at room temperature, the luminescence intensity in the plates was measured using a ViewLux plate reader (PerkinElmer).
(qHTS replaces the single test concentration by a dilution series.)
Turning to `CC1CN(c2cc3c(cc2F)c(=O)c(C(=O)O)cn3-c2ccc(F)cc2F)CCN1` (stereo not given), the viability change, negative = cytotoxic was 9.78% [at 6.95 µM].
Turning to `Cc1cnc(C)c(C)n1`, the Potency result was “inactive”.
Consider `CC(=O)Oc1ccc(C(=C2CCCCC2)c2ccc(OC(C)=O)cc2)cc1`, for which the Potency entry is “inactive”.
In the case of `[O]=[Bi]`, the viability change, negative = cytotoxic is -2.19% [at 6.95 µM].
For the molecule `C[C@]12CCC(=O)C=C1C=C[C@@H]1[C@@H]2CC[C@@]2(C)[C@H]1CC[C@@]21CCC(=O)O1`, the Potency entry is “inactive”.
Turning to `CCCOC(=O)c1ccc(N)cc1`, the Potency result was “inactive”.
For `NC(=O)N(O)[C@@H]1C=C[C@H](Oc2cccc(Oc3ccc(F)cc3)c2)C1`, the Potency result is “inactive”.
Same read-out and setting: as for `COc1ccc(C(=O)c2cccc(O)c2)c(OC)c1`, the entry is “inactive”; as for `Nc1ccc(S(=O)(=O)O)cc1`, “inactive”.
Take `CC#N`: the Potency entry was “inactive”.
Still for that read-out and setting: as for `CCCCCCCC/C=C\CCCCCCCC(=O)OC`, the entry is “inactive”.
For `C=CC(=O)NCOCC(C)C`, the Potency result is “inactive”.
Consider `CCC(C)(C)C1CCC(O)CC1` (stereo not given), for which the Potency result was “inactive”.
Take `COc1cc2[nH]c(=O)[nH]c(=O)c2cc1OC`: the Potency entry is “inactive”.
Regarding `CN1Cc2cc(C(=O)N3CCC(C4CCNCC4)CC3)ccc2N[C@@H](CC(=O)O)C1=O`, the Potency result was “inactive”.
The same measure, in the same setting: as for `CCCCCCCCCCOS(=O)(=O)O`, the entry is “inactive”; as for `Nc1nc(Cl)nc2c1ncn2[C@@H]1O[C@H](CO)[C@@H](O)[C@@H]1F`, “inactive”.
In the case of `CC(COc1ccc(C(C)(C)C)cc1)OS(=O)OCCCl` (stereo not given), the Potency result was “inactive”.
Regarding `CCCCCCCCCCCC[N+](C)(C)CCCS(=O)(=O)[O-]`, the Potency result is “inactive”.
Same read-out and setting: as for `O=C(OCCOCCO)c1ccccc1Nc1cccc(C(F)(F)F)c1`, the entry is “inactive”; as for `O=C(O)C(Cc1cc(I)c(O)c(I)c1)c1ccccc1` (stereo not given), “inactive”; as for `CN1C(=O)CC(C)(c2ccccc2)C1=O` (stereo not given), “inactive”.
As to `COc1ccc([C@@H]2Sc3ccccc3NC(=O)[C@@H]2O)cc1`, the Potency result is “inactive”.
For `C=CC(C)(O)CCCC(C)CCCC(C)CCCC(C)C` (stereo not given), the Potency entry was “inactive”.
Still for that read-out and setting: as for `CC(C)CCCCCOC(=O)CCCCC(=O)OCCCCCC(C)C`, the entry is “inactive”.
On to `N#C/C(=C1\SCC(c2ccccc2Cl)S1)n1ccnc1` (stereo not given), for which the Potency entry was “inactive”.
In the case of `CC1CC(O)CC(C)(C)C1` (stereo not given), the Potency entry is “inactive”.
For the molecule `C=CCCCCCCCCCCCCCCCC`, the viability change, negative = cytotoxic was 8.8% [at 6.95 µM].
In the case of `CCOC(=O)OCC`, the Potency entry was “inactive”.
Same read-out and setting: as for `OCC1CC=CCC1` (stereo not given), the entry is “inactive”.
Take `O=C(CCCCCCC(=O)Nc1ccccc1)NO`: the Potency result was “inactive”.
`NC(=O)Nc1ccc(Cl)c(Cl)c1`: the Potency result is “inactive”.
Consider `Cc1cc2nc3ccc(=[N+](C)C)cc-3sc2cc1N`, for which the Potency result was “inactive”.
Regarding `CCC(C)(O)CCC=C(C)C` (stereo not given), the Potency entry was “inactive”.
With `NCC1CCCC(CN)C1` (stereo not given), the Potency result was “inactive”.
The same measure, in the same setting: as for `Cc1cc(S(=O)(=O)O)ccc1N=Nc1c(O)ccc2ccccc12`, the entry is “inactive”.
On the same count and under the same terms, as for `Cc1cc(C(=C2C=CC(=Nc3ccc(S(=O)(=O)O)cc3S(=O)(=O)O)C=C2)c2ccc(Nc3ccc(S(=O)(=O)O)cc3)cc2)ccc1N`, the entry is “inactive”.
On to `Nc1ccc(Cl)cc1[N+](=O)[O-]`, for which the Potency entry is “inactive”.
On to `COCCOC(=O)C1=C(C)NC(C)=C(C(=O)OC/C=C/c2ccccc2)C1c1cccc([N+](=O)[O-])c1` (stereo not given), for which the Potency entry was “inactive”.
`CCC(C(=O)OCCN(CC)CC)c1ccccc1` (stereo not given): the Potency entry is “inactive”.
